From PubChem BioAssay AID1159580 (chemical genetic matrix, 2015)
Several values for one entry are separate records, joined by “and”; a condition that tells them apart may be missing. Identical values can stand only once. About 2,000 (36%) of roughly 5,500 compounds were called active. Roughly 18% stayed inconclusive and do not appear here. Rule as the data show it: active = normalized growth mostly below about 0.91 (no sharp cut-off); inconclusive = no clear call, values can overlap the other calls; inactive = mostly above about 0.92. The list shows a part of the results.

Assay: chemical genetic growth profiling, strain panel (AID 1159580);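 also: tested at 20 µM; growth read once vehicle control cultures reached saturation at 30 °C; 1 = growth at the plate median or of vehicle wells; lower values mean less growth of the strain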
Settings: S. cerevisiae deletion strains, growth OD

Measured: normalized growth

O=P1(N(CCCl)CCCl)NCCCO1 (configuration not stated)
inactive: locus YAL013W, strain DEP1, active compounds read low 0.998 and 0.974 | locus YAL021C, strain ccr4, active compounds read low 0.995 | locus YAL026C, strain drs2, active compounds read low 0.981 | locus YAL030W, strain snc1, active compounds read low 1.01 | locus YAL040C, strain CLN3, active compounds read low 0.973 | locus YBL061C, strain skt5, active compounds read low 1.01 | locus YBR009C, strain hhf1, active compounds read low 1.01 | locus YBR021W, strain FUR4, active compounds read low 1.02 | locus YBR023C, strain chs3, active compounds read low 1.02 | locus YBR171W, strain sec66, active compounds read low 1 | locus YBR229C, strain ROT2, active compounds read low 1 | locus YBR231C, strain swc5, active compounds read low 0.995 | locus YBR279W, strain paf1, active compounds read low 1 | locus YCL011C, strain gbp2, active compounds read low 1.01 | locus YCL016C, strain dcc1, active compounds read low 1.04 | locus YCL029C, strain bik1, active compounds read low 1.03 | locus YCL061C, strain MRC1 (second series), active compounds read low 1 | locus YCL061C, strain MRC1, active compounds read low 1 | locus YCL069W, strain vba3, active compounds read low 0.995 | locus YCR088W, strain abp1, active compounds read low 1 | locus YDL005C, strain med2, active compounds read low 0.99 | locus YDL035C, strain GPR1, active compounds read low 1.02 | locus YDL040C, strain nat1, active compounds read low 0.998 | locus YDL074C, strain BRE1, active compounds read low 1.03 | locus YDL101C, strain DUN1, active compounds read low 1.01 | locus YDL185W, strain tfp1, active compounds read low 1.01 | locus YDL192W, strain arf1, active compounds read low 1.03 | locus YDR001C, strain nth1, active compounds read low 0.992 | locus YDR069C, strain doa4, active compounds read low 1 | locus YDR101C, strain arx1, active compounds read low 1.02 | locus YDR137W, strain rgp1, active compounds read low 1.01 | locus YDR150W, strain NUM1, active compounds read low 0.996 | locus YDR159W, strain sac3, active compounds read low 0.99 | locus YDR162C, strain NBP2, active compounds read low 1.01 | locus YDR195W, strain ref2 0.977 | locus YDR297W, strain sur2, active compounds read low 1.03 | locus YDR318W, strain mcm21, active compounds read low 1.03 | locus YDR334W, strain swr1, active compounds read low 0.994 | locus YDR335W, strain msn5, active compounds read low 1.01 | locus YDR363W, strain ESC2, active compounds read low 0.962 | locus YDR388W, active compounds read low 1.02 | locus YDR392W, strain spt3, active compounds read low 0.941 | locus YDR502C, strain sam2, active compounds read low 1.06 | locus YEL003W, strain gim4, active compounds read low 0.991 | locus YEL037C, strain rad23, active compounds read low 0.984 | locus YEL061C, strain CIN8 (second series), active compounds read low 0.98 | locus YEL061C, strain CIN8, active compounds read low 1 | locus YER002W, strain NOP16, active compounds read low 1.01 | locus YER015W, strain faa2, active compounds read low 1.02 | locus YER016W, strain bim1, active compounds read low 0.997 | locus YER110C, active compounds read low 1.05 | locus YER111C, strain swi4, active compounds read low 0.995 | locus YER155C, strain BEM2 (second series), active compounds read low 0.936 | locus YER155C, strain BEM2, active compounds read low 0.996 | locus YER167W, strain BCK2, active compounds read low 1 | locus YFR010W, strain ubp6, active compounds read low 0.971 | locus YGL078C, strain dbp3, active compounds read low 1.03 | locus YGL086W, strain mad1, active compounds read low 1.03 | locus YGL167C, strain pmr1, active compounds read low 1.01 | locus YGL173C, strain kem1, active compounds read low 1.01 | locus YGL227W, strain vid30, active compounds read low 0.992 | locus YGL240W, strain doc1, active compounds read low 0.983 | locus YGL248W, strain PDE1, active compounds read low 1.01 | locus YGL253W, strain hxk2, active compounds read low 0.987 | locus YGR078C, strain PAC10, active compounds read low 0.988 | locus YGR135W, strain pre9, active compounds read low 1.04 | locus YGR229C, strain SMI1, active compounds read low 1 | locus YGR252W, strain gcn5, active compounds read low 1.07 | locus YHR013C, strain ard1, active compounds read low 1.03 | locus YHR027C, strain rpn1, active compounds read low 1.01 | locus YHR030C, strain SLT2, active compounds read low 1.01 and 0.994 | locus YHR079C, strain IRE1 (second series), active compounds read low 1.03 | locus YHR079C, strain IRE1, active compounds read low 0.991 | locus YHR094C, strain hxt1, active compounds read low 1.03 | locus YHR129C, strain ARP1, active compounds read low 1 | locus YHR142W, strain chs7, active compounds read low 1.02 | locus YHR200W, strain rpn10, active compounds read low 1.02 | locus YIL066C, strain RNR3, active compounds read low 1.02 | locus YIL073C, strain SPO22, active compounds read low 1.01 | locus YIL125W, strain kgd1, active compounds read low 1.02 | locus YIR030C, strain dcg1, active compounds read low 1.03 | locus YJL092W, strain hpr5, active compounds read low 1.01 | locus YJL095W, strain BCK1 (second series), active compounds read low 1.01 | locus YJL095W, strain BCK1, active compounds read low 1.03 and 0.99 | locus YJL115W, strain asf1, active compounds read low 0.994 | locus YJL129C, strain trk1, active compounds read low 1.02 | locus YJL134W, strain LCB3, active compounds read low 1.01 | locus YJL154C, strain vps35, active compounds read low 0.988 | locus YJL164C, strain tpk1, active compounds read low 1.01 | locus YJL166W, strain qcr8, active compounds read low 1.03 | locus YJL168C, strain set2, active compounds read low 1.02 | locus YJL187C, strain SWE1 (second series), active compounds read low 1.01
